Experimental findings from PubChem BioAssay (NCI) are described below.

The panel holds about 79,000 compounds, 15% with a hit somewhere; the sample as a whole holds those more often. Activity calls are given as the source filed them. Rule as the data show it: active = growth inhibition above about 70%; inactive = the rest.

A short description of the first experiment: NCI Yeast Anticancer Drug Screen. Data for the mec2-1 strain (AID 157). The following applies: S. cerevisiae mec2-1 strain, at 50.0 µM, stronger effect = higher value. The method in brief: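 Using mec2-1 yeast: add compound, measure growth, express inhibition versus vehicle-treated cultures.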
On to `COc1ccc([N+](=O)[O-])cc1`, for which the growth inhibition is -5.8% (inactive).
Turning to `CC(Cl)CN1CCCCC1` (stereo not drawn) (tested in a mixture with another compound), the growth inhibition is 1.25% (inactive).
Regarding `COc1cc2c(cc1OC)-c1c3c(cc4c1[C@@H](C2)N(C)CC4)OCO3`, the growth inhibition was -12.8% (inactive).
For `O=C(O)[C@H](O)[C@@H](O)C(=O)O.[Pb]`, the growth inhibition was -4.35% (inactive).
Take `O=C(NCCc1ccccn1)c1ccc2cc(C(=O)N3CC(CCl)c4ccc([N+](=O)[O-])cc43)[nH]c2c1` (stereo not drawn): the growth inhibition is -2% (inactive).
Take `CN(C)[C@@H]1C(=O)C(C(N)=O)=C(O)[C@]2(O)C(=O)C3C(=O)c4c(O)ccc(Cl)c4[C@](C)(O)[C@H]3C[C@@H]12` (stereo partly drawn): the growth inhibition is 7.5% (inactive).
Take `Cc1cc(C)c(O)c(C)c1`: the growth inhibition is -18.3% (inactive).
For the compound `N#CC(N)c1ccccc1` (stereo not drawn), the growth inhibition is -14.9% (inactive).
Regarding `N#Cc1ccccn1`, the growth inhibition is -30.7% (inactive).
Consider `CCCCCCCC/C=C\CCCCCCCC(=O)OCC(COC(=O)CCCCCCC/C=C\CCCCCCCC)OC(=O)N(CCCl)CCCl`, for which the growth inhibition was -9.25% (inactive).
As for `COC(=O)C(C)N(CCCl)P1(=O)OCCCN1CCCl` (stereo not drawn), the growth inhibition is 24.8% (inactive).
`N#CS.N=C=S.O=N[O-].[Co+3].[NH-]CC[NH-].[NH-]CC[NH-]`: the growth inhibition is 6.3% (inactive).
Regarding `ClCc1ccccc1`, the growth inhibition was 8.8% (inactive).
For `CCC1CN(CC(=O)c2ccc(Br)cc2)CCO1` (stereo not drawn), the growth inhibition is 3.35% (inactive).
Consider `CC(=O)C(C(C)=O)C(C)=O.[Cr]`, for which the growth inhibition is -15.1% (inactive).
With `O=C(Cc1nc2ccccc2c(=O)n1-c1c(Cl)cccc1Cl)c1ccncc1`, the growth inhibition is 7.95% (inactive).
Turning to `CCCCOP(=O)(Nc1ccc(Cl)cc1)OCCCC`, the growth inhibition is 99.7% (active).
As for `CCOS(=O)(=O)c1ccc(C)cc1`, the growth inhibition was 8.25% (inactive).
In the case of `CC(C)=CC1CC(=[N+]=[N-])C(=O)C1(C)C` (stereo not drawn), the growth inhibition is 7.1% (inactive).
Regarding `Cc1ccc(-n2c(=O)[nH]c3ccccc3c2=O)cc1[N+](=O)[O-]`, the growth inhibition is 12.3% (inactive).
Still for that read-out and setting: for `O=[N+]([O-])c1ccc2c(c1)[O][Sn]([I])([I])[O]2` the value was -3.95% (inactive).
`O=C(CN1C(=O)C2CCCCC2C1=O)N1CC1` (stereo not drawn): the growth inhibition is 0.1% (inactive).
Take `NC1C(=O)NC(=O)NC1=O`: the growth inhibition is 11.4% (inactive).
Consider `ClCCN(CCCl)c1ncnc2c1ncn2Cc1ccccc1`, for which the growth inhibition was 17.4% (inactive).
For `O=P(N1CCNCC1)(N1CCNCC1)N1CCNCC1`, the growth inhibition was -11.8% (inactive).
Regarding `CCNP(=O)(OCC)OCC`, the growth inhibition was -15.6% (inactive).
On the same count and under the same terms, the same measure for `COc1cc2c(cc1OC)CC[N+](C)=C2`: -6.5% (inactive); for `CCOP(=S)(Oc1ccccc1[N+](=O)[O-])c1ccccc1` (stereo not drawn): 7.4% (inactive); for `NCCn1ccc2ccccc21`: -21.2% (inactive).
Still for that read-out and setting: for `ClC1=C(Cl)C2(Cl)C3C4CC(C5OC45)C3C1(Cl)C2(Cl)Cl` (stereo not drawn) the value was -16.6% (inactive); for `OC(Cc1ccccn1)C(Cl)(Cl)Cl` (stereo not drawn), -13.5% (inactive); for `O=NC1C(=O)NC(=O)NC1=O`, -5.85% (inactive).
In the case of `C[C@]12CC[C@H](O)C=C1CC[C@@H]1[C@@H]2CC[C@]2(C)C(c3ccc(=O)oc3)CC[C@]12O` (stereo partly drawn), the growth inhibition was -12.9% (inactive).
On the same count and under the same terms, the same measure for `O=[N+]([O-])c1ccc(SC2CCCCCCC2Br)c([N+](=O)[O-])c1` (stereo not drawn): -13.5% (inactive); for `CN(C)/N=C/c1c[nH]c2ccccc12`: -13.8% (inactive); for `CC(=O)OCC1OC(S[As](C)C)C(OC(C)=O)C(OC(C)=O)C1OC(C)=O` (stereo not drawn): 13.8% (inactive).
Same read-out and setting: for `COCC(=O)CP(=O)(OC)OC` the value was -19.6% (inactive).
Take `OCCC[n+]1cccc2ccccc21`: the growth inhibition was 9.25% (inactive).
As to `CC1=CC(=Nc2ccc(N(CCCl)CCCl)cc2)C=C(C)C1=O`, the growth inhibition was -16.6% (inactive).

The nature of another experiment: NCI Yeast Anticancer Drug Screen. Data for the sgs1 mgt1 strain (AID 161).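 Also: 0% = growth of cultures given vehicle only.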 The following applies: S. cerevisiae sgs1 mgt1 strain, at 50.0 µM, stronger effect = higher value. In short, it runs like this: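 Yeast cells carrying a defined DNA-repair defect were exposed to test compounds. Growth inhibition was measured relative to vehicle-treated controls.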
For `COc1ccc([N+](=O)[O-])cc1`, the growth inhibition is 12.6% (inactive).
Take `CC(Cl)CN1CCCCC1` (stereo not drawn) (tested in a mixture with another compound): the growth inhibition was 23.8% (inactive).
As to `COc1cc2c(cc1OC)-c1c3c(cc4c1[C@@H](C2)N(C)CC4)OCO3`, the growth inhibition was -12.8% (inactive).
`O=C(O)[C@H](O)[C@@H](O)C(=O)O.[Pb]`: the growth inhibition was -2.9% (inactive).
Take `O=C(NCCc1ccccn1)c1ccc2cc(C(=O)N3CC(CCl)c4ccc([N+](=O)[O-])cc43)[nH]c2c1` (stereo not drawn): the growth inhibition is 3.95% (inactive).
With `CN(C)[C@@H]1C(=O)C(C(N)=O)=C(O)[C@]2(O)C(=O)C3C(=O)c4c(O)ccc(Cl)c4[C@](C)(O)[C@H]3C[C@@H]12` (stereo partly drawn), the growth inhibition is 22.8% (inactive).
For `Cc1cc(C)c(O)c(C)c1`, the growth inhibition is -5.45% (inactive).
`N#CC(N)c1ccccc1` (stereo not drawn): the growth inhibition was 17.4% (inactive).
`N#Cc1ccccn1`: the growth inhibition is 12.7% (inactive).
On the same count and under the same terms, for `CCCCCCCC/C=C\CCCCCCCC(=O)OCC(COC(=O)CCCCCCC/C=C\CCCCCCCC)OC(=O)N(CCCl)CCCl` the value was -18.4% (inactive).
Consider `COC(=O)C(C)N(CCCl)P1(=O)OCCCN1CCCl` (stereo not drawn), for which the growth inhibition is -6.15% (inactive).
Same read-out and setting: for `N#CS.N=C=S.O=N[O-].[Co+3].[NH-]CC[NH-].[NH-]CC[NH-]` the value was 8.25% (inactive).
On to `ClCc1ccccc1`, for which the growth inhibition is 4.9% (inactive).
Take `CCC1CN(CC(=O)c2ccc(Br)cc2)CCO1` (stereo not drawn): the growth inhibition is 39.9% (inactive).
Consider `CC(=O)C(C(C)=O)C(C)=O.[Cr]`, for which the growth inhibition is -3.6% (inactive).
In the case of `O=C(Cc1nc2ccccc2c(=O)n1-c1c(Cl)cccc1Cl)c1ccncc1`, the growth inhibition was 7.1% (inactive).
The same measure, in the same setting: the same measure for `CCCCOP(=O)(Nc1ccc(Cl)cc1)OCCCC`: 99.5% (active).
For the compound `CCOS(=O)(=O)c1ccc(C)cc1`, the growth inhibition is 3.35% (inactive).
For the compound `CC(C)=CC1CC(=[N+]=[N-])C(=O)C1(C)C` (stereo not drawn), the growth inhibition was 17% (inactive).
On to `Cc1ccc(-n2c(=O)[nH]c3ccccc3c2=O)cc1[N+](=O)[O-]`, for which the growth inhibition is 33% (inactive).
Regarding `O=[N+]([O-])c1ccc2c(c1)[O][Sn]([I])([I])[O]2`, the growth inhibition was 8.8% (inactive).
With `O=C(CN1C(=O)C2CCCCC2C1=O)N1CC1` (stereo not drawn), the growth inhibition is -11.7% (inactive).
The same measure, in the same setting: for `NC1C(=O)NC(=O)NC1=O` the value was 8.4% (inactive); for `ClCCN(CCCl)c1ncnc2c1ncn2Cc1ccccc1`, 15.6% (inactive); for `O=P(N1CCNCC1)(N1CCNCC1)N1CCNCC1`, -1.35% (inactive).
With `CCNP(=O)(OCC)OCC`, the growth inhibition was 12.2% (inactive).
Still for that read-out and setting: for `COc1cc2c(cc1OC)CC[N+](C)=C2` the value was 13.8% (inactive).
Turning to `CCOP(=S)(Oc1ccccc1[N+](=O)[O-])c1ccccc1` (stereo not drawn), the growth inhibition was 12.6% (inactive).
On the same count and under the same terms, for `NCCn1ccc2ccccc21` the value was 5.35% (inactive).
Still for that read-out and setting: the same measure for `ClC1=C(Cl)C2(Cl)C3C4CC(C5OC45)C3C1(Cl)C2(Cl)Cl` (stereo not drawn): 1.25% (inactive).
As for `OC(Cc1ccccn1)C(Cl)(Cl)Cl` (stereo not drawn), the growth inhibition was -1.7% (inactive).
Take `O=NC1C(=O)NC(=O)NC1=O`: the growth inhibition was 3.45% (inactive).
With `C[C@]12CC[C@H](O)C=C1CC[C@@H]1[C@@H]2CC[C@]2(C)C(c3ccc(=O)oc3)CC[C@]12O` (stereo partly drawn), the growth inhibition was 17.9% (inactive).
As to `O=[N+]([O-])c1ccc(SC2CCCCCCC2Br)c([N+](=O)[O-])c1` (stereo not drawn), the growth inhibition is -0.5% (inactive).
With `CN(C)/N=C/c1c[nH]c2ccccc12`, the growth inhibition was -20.1% (inactive).
For `CC(=O)OCC1OC(S[As](C)C)C(OC(C)=O)C(OC(C)=O)C1OC(C)=O` (stereo not drawn), the growth inhibition is -8.3% (inactive).
On to `COCC(=O)CP(=O)(OC)OC`, for which the growth inhibition is -11.6% (inactive).
On the same count and under the same terms, the same measure for `OCCC[n+]1cccc2ccccc21`: 1.1% (inactive); for `CC1=CC(=Nc2ccc(N(CCCl)CCCl)cc2)C=C(C)C1=O`: 12.2% (inactive).
